Test results published in PubChem BioAssay (NCI).
The panel holds about 79,000 compounds, 15% with a hit somewhere; the sample as a whole holds those more often. The source made the active and inactive calls. Rule as the data show it: active = growth inhibition above about 70%; inactive = the rest.

Assays:
[1] = NCI Yeast Anticancer Drug Screen. Data for the rad50 strain (AID 155);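 also: 0% = growth of vehicle-only cultures of the same strain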; details: S. cerevisiae rad50 strain growth inhibition; at 50.0 µM; active compounds read high
Outline: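 A DNA repair-deficient yeast mutant serves as the test organism; compound-induced growth inhibition is calculated against vehicle-treated cells.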

[2] = NCI Yeast Anticancer Drug Screen. Data for the mec2-1 strain (AID 157); details: S. cerevisiae mec2-1 strain, at 50.0 µM, active compounds read high
Outline: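 Using mec2-1 yeast: add compound, measure growth, express inhibition versus vehicle-treated cultures.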

[3] = NCI Yeast Anticancer Drug Screen. Data for the sgs1 mgt1 strain (AID 161);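 also: 0% = growth of cultures given vehicle only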; details: S. cerevisiae sgs1 mgt1 strain, at 50.0 µM, active compounds read high
Outline: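 Percent growth inhibition was derived by comparing compound-exposed mutant yeast with vehicle-exposed cultures. The strain carries alterations in DNA damage repair.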

[4] = NCI Yeast Anticancer Drug Screen. Data for the cln2 rad14 strain (AID 165);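 also: 0% = growth equal to vehicle treated cultures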; details: S. cerevisiae cln2 rad14 strain, at 50.0 µM, active compounds read high
Outline: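 Yeast strain cln2 rad14, bearing defects in cell cycle control and DNA repair, serves as the test system; values reflect growth inhibition compared with vehicle.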

[5] = NCI Yeast Anticancer Drug Screen. Data for the bub3 strain (AID 167); details: S. cerevisiae bub3 mutant strain, at 50.0 µM, active compounds read high
Outline: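 Inhibition values come from growth of compound-treated mutant yeast normalised to vehicle-treated controls.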

[6] = NCI Yeast Anticancer Drug Screen. Data for the mlh1 rad18 strain (AID 175); details: S. cerevisiae mlh1 rad18 strain growth inhibition; at 50.0 µM; active compounds read high
Outline: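 Steps: expose repair-defective yeast to compound; measure growth; express inhibition against vehicle-treated controls.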

Measured: growth inhibition

C[C@]12CC[C@H](O[C@@H]3O[C@H](CO[C@@H]4O[C@H](CO)[C@@H](O)[C@H](O)[C@H]4O)[C@@H](O)[C@H](O)[C@H]3O)C[C@@H]1CC[C@@H]1[C@@H]2CC[C@]2(C)[C@@H](C3=CC(=O)OC3)CC[C@]12O
inactive: [1] -7.75% | [2] -13.6% | [3] -1.85% | [4] -0.85% | [5] -1.95% | [6] 8.85%

COc1ccc(N)cc1N
inactive: [1] 6.8% | [2] 18.1% | [3] 5.5% | [4] -42.4% | [5] 25.5% | [6] 11.1%

COc1ccc2c(c1OC(C)=O)-c1cc(OC(C)=O)cc3c1C(C2)N(C(=O)CN(CCCl)CCCl)CC3 (stereo unspecified)
inactive: [1] -6.4% | [2] -6% | [3] -1.95% | [4] -13% | [5] -0.05% | [6] -6.6%

CC1(C)C(=O)N(O)C(C)(C)N1N=O
inactive: [1] 1.95% | [2] 13.4% | [3] 18.1% | [4] 28.4% | [5] 15.4% | [6] 19.6%

CCC(C)c1ccc(O)cc1 (stereo unspecified)
inactive: [1] 3.5% | [2] -2.9% | [3] -5.95% | [4] -16.1% | [5] -5% | [6] -4.65%

CC(=O)N(C)C(=O)Oc1cccc2ccccc12
inactive: [1] -8.35% | [2] 17.4% | [3] -10.8% | [4] -34.2% | [5] -27.1% | [6] -0.55%

O=[N+]([O-])/C=C\c1c[nH]c2ccc(OCc3ccccc3)cc12
inactive: [1] 52.5% | [2] 30.8% | [3] 53.4% | [4] 45.4% | [5] 55.5% | [6] 40.9%

Cc1ncc(C)[n+]2c(C)csc12
inactive: [1] 5% | [2] -7.95% | [3] -5.05% | [4] -0.4% | [5] -0.9% | [6] -23.4%

NCCc1ccccc1
inactive: [1] 0.15% | [2] -20.6% | [3] 1.5% | [4] -17.4% | [5] -18.3% | [6] -9.9%

N#CC(C#N)=C(C#N)C#N
inactive: [1] 14.1% | [2] 4.6% | [3] 1.9% | [4] -25.9% | [5] 0.05% | [6] 6.25%

COc1ccc(S(=O)(=O)F)cc1N
inactive: [1] -18.6% | [2] -32.5% | [3] -21.6% | [4] 4.35% | [5] -14.3% | [6] -22.4%

O=C(O)CNCP(=O)(O)O
inactive: [1] -31.4% | [2] -23.1% | [3] -52.1% | [4] -15.1% | [5] -46.8% | [6] -20%

c1ccc(-c2cc(-c3ccccc3)c(OOc3c(-c4ccccc4)cc(-c4ccccc4)cc3-c3ccccc3)c(-c3ccccc3)c2)cc1
inactive: [1] -6.7% | [2] -0.7% | [3] -0.95% | [4] -27.9% | [5] -10% | [6] 16.6%

Oc1cccc(/C=N\NC(=S)NC2CN3CCC2CC3)c1 (stereo unspecified)
inactive: [1] 2.85% | [2] -5.9% | [3] -5.85% | [4] -4.45% | [5] 7.1% | [6] -12.8%

CC12CCC3C(CC(N4CC4)C4(O)CC(O)CCC34C)C1CCC2=O (stereo unspecified)
inactive: [1] 15.6% | [2] -10.2% | [3] -3.85% | [4] 14.8% | [5] -8% | [6] -8%

COc1cc(C2c3cc4c(cc3OC(O)C2C)OCO4)cc(OC)c1O (stereo unspecified)
inactive: [1] -13.2% | [2] -49.9% | [3] -23.9% | [4] 8.25% | [5] -2.9% | [6] -5.75%

CC(=O)CC(C)=O.CC(=O)CC(C)=O.[Cl][Sn][c]1ccccc1
inactive: [1] 40.8% | [2] 23.7% | [3] 49.6% | [4] 8.4% | [5] 35.1% | [6] 57.5%

CCOC(=S)S.[Pb]
inactive: [1] 18.9% | [2] 21.8% | [3] 27.2% | [4] 13.6% | [5] 26.2% | [6] 9.7%

C[C@]12CC[C@H]3[C@@H](CC[C@H]4N(CCCl)CCC[C@]34C)[C@@H]1CC[C@@H]2O
active: [6] 76.3%
inactive: [1] 15.9% | [2] 15.9% | [3] 46.5% | [4] 14.8% | [5] 69.2%

COc1cc(O)c2c(O)c3c(=O)cc(C)oc3cc2c1
inactive: [1] -9.75% | [2] -6.2% | [3] 20.6% | [4] 12.6% | [5] -1.95% | [6] -5.35%

[CH3][Sn]([CH3])([Br])[CH2]CCCBr
active: [1] 98.9% | [2] 99.5% | [3] 99.4% | [4] 98.7% | [5] 99.1% | [6] 99.3%

OCCC[n+]1cccc2ccccc21
inactive: [1] -11.2% | [2] 9.25% | [3] 1.1% | [4] -41.6% | [5] 0.95% | [6] -1.7%

COc1ccc2c(c1OC)C[N+]1(C)CCc3cc4c(cc3C1=C2)OCO4 (stereo unspecified)
inactive: [1] 21.6% | [2] -0.5% | [3] -12.8% | [4] -1.95% | [5] -2.2% | [6] -2%

CCOC(=O)N(NC(=O)c1ccc(N(CCCl)CCCl)cc1)C(C)=O
inactive: [1] 6.2% | [2] 8.95% | [3] 3.15% | [4] -15.5% | [5] 5.65% | [6] 30.9%

COc1cc2c(cc1OC)C(c1ccc(O)c(O)c1)CNC2 (stereo unspecified)
inactive: [1] -27.8% | [2] -7.9% | [3] -31.1% | [4] -10.1% | [5] -21.1% | [6] -5.3%

Cc1ncc(CNC(=O)N(CCCl)N=O)c(N)n1
inactive: [1] 0.45% | [2] -6.8% | [3] 6.3% | [4] -10.2% | [5] -4.2% | [6] 32.1%

COC(=O)C(Cl)Cl
inactive: [1] 9.2% | [2] -17.1% | [3] -1.85% | [4] -47.9% | [5] -5.6% | [6] 14.1%

NC(=O)Nc1ccc([As](O)O)cc1
inactive: [1] 11.3% | [2] -2.4% | [3] -0.45% | [4] 11.8% | [5] -20% | [6] 15%

NC1CC(O)C(O)CC1c1ccc2c(c1)OCO2 (stereo unspecified)
inactive: [1] -26.5% | [2] -4.45% | [3] -15.9% | [4] -13.9% | [5] 6.9% | [6] -17.2%

CS(=O)(=O)NC(=NCCOS(C)(=O)=O)N[N+](=O)[O-]
inactive: [1] 9% | [2] -8.5% | [3] 19.4% | [4] -6.85% | [5] 1.9% | [6] 11.8%

Cc1ccc([P+](=O)O)cc1Cl
inactive: [1] -12.1% | [2] -3.75% | [3] -8.55% | [4] -9.25% | [5] 1.65% | [6] -3%

O=C1CCCN1CC#CCN1CCCC1
inactive: [1] -13.8% | [2] -20.9% | [3] 16.9% | [4] 3.3% | [5] 8.55% | [6] 6.2%

N/C(N=P(c1ccccc1)(c1ccccc1)c1ccccc1)=N\[N+](=O)[O-]
inactive: [1] 11.7% | [2] 15.8% | [3] 8.35% | [4] 4.65% | [5] 12.2% | [6] -16.1%

OCC(S)CS (stereo unspecified)
inactive: [1] 17.4% | [2] -26.4% | [3] 12.6% | [4] 2.9% | [5] 9.55% | [6] -13.4%

CSc1nc2cc(Cl)ccc2c2c1C=NCCN2
inactive: [1] 28.6% | [2] 19.2% | [3] 13.7% | [4] -43.4% | [5] -24.1% | [6] 4.05%

Nc1ccc(CCc2ccc(S(=O)(=O)F)cc2)cc1
active: [1] 94.8% | [2] 95.9% | [3] 98.3% | [4] 92.8% | [5] 92.7% | [6] 92.6%

CCCC(=O)[O-].CCCC(=O)[O-].NCCN.NCCN.[Co+3].[O-][Cl+3]([O-])([O-])[O-]
inactive: [1] -18.5% | [2] 19.1% | [3] -5.1% | [4] 23% | [5] -0.45% | [6] -1.75%

CCC(C)C(=O)OC1CC2(C)C(c3ccoc3)OC(=O)CC23OC2(C)OC34C(OC(=O)C(C)C)C3(O)C(OC(=O)C5(C)OC5C)C5(C)CC3(O)C(C)(C5CC(=O)OC)C14O2 (stereo unspecified)
inactive: [1] 24.4% | [2] 19.1% | [3] 9.3% | [4] 26.9% | [5] 13.1% | [6] -24.3%

C/C(CCl)=N\NC1=NC(C)(CCl)P(=O)(NNc2ncccn2)S1 (stereo unspecified)
inactive: [1] 8.05% | [2] 11.2% | [3] 5.2% | [4] 11% | [5] 8.85% | [6] 7.35%

CCc1ccc([N+](=O)[O-])cc1
inactive: [1] -9.25% | [2] -12% | [3] -19.7% | [4] -29.4% | [5] 1.35% | [6] 10.5%

CCC1(CC)C(=O)NC(=O)[N]([Sn]([CH3])([CH3])[N]2C(=O)NC(=O)C(CC)(CC)C2=O)C1=O
inactive: [1] -17.3% | [2] -3.7% | [3] 7.05% | [4] -19.4% | [5] -1.3% | [6] -26.1%
